Molecules are shown by their SMILES. Calls of active or inactive are those of the source. Rule for the calls: active = hit-call score of the fitted dose curve at least 0.9, where 1 is the maximum; inactive = score below 0.9.

The record followed here is PubChem BioAssay (EPA / NIEHS).

Read-out in this assay: ABC Transporter (ABCC2), ABCC2 (gene 1244)
The assay is described as follows: LTEA_HepaRG_ABCC2: Life Technologies and Expression Analysis (LTEA) Assay for ABC Transporter (ABCC2) using HepaRG (AID 2283464). Conditions: mRNA level, 48 h; actives raise or lower the signal. As to the method: LTEA_HepaRG is a cell based, multiplexed-readout assay that uses HepaRG, a human liver cell line, with measurements taken at 48 hours after chemical dosing on a 96-well plate.LTEA_HepaRG_ABCC2 is one of 102 assay component(s) measured in the LTEA HepaRG cell culture assay. It is a marker of Steatosis/NR mediated transport.Data from the assay component LTEA_HepaRG_ABCC2 was analyzed into 1 endpoint. This assay endpoint, LTEA_HepaRG_ABCC2, was analyzed with bidirectional fitting relative to DMSO as the negative control and baseline of activity. Using a type of inducible reporter, measures of mRNA induction for gain or loss-of-signal activity can be used to understand regulation of transcription factor activity. To generalize the intended target to other relatable targets, this assay endpoint is annotated to the transporter intended target family, where the subfamily is ABC transporter.
A total of 1060 chemcials from the ToxCast library were tested in eight-point concentration-response experiments. Cell culture and cytotoxicity assays were conducted at Thermo Fisher Scientific's Custom Services facility (Madison, WI). A single lot of human HepaRG cells (Thermo Fisher Scientific, Frederick, MD) was used for the cell culture experiments. 96-well format collagen type I coated plates of human HepaRG cells were prepared using established methods. Briefly, cryopreserved HepaRG cells were thawed, plated at a density of approximately 100,000 cells/well in HepaRG Thaw, Plate, and General Purpose media (HPRG770, Thermo Fisher Scientific), and incubated for 48 hours. 0.5% DMSO was selected as vehicle control to balance the requisite need of DMSO in HepaRG cultures to maintain differentiation (for example, baseline metabolism, proportions of hepatocytes vs. cholangiocytes), while enabling further hepatic receptor pathway activation (for example, PXR and CAR) in response to chemical exposure. 48 hours after plating, the culture medium was replaced with HepaRG Serum-Free Incudtion Media. Cells were exposed to each test chemical in duplicate and maintained in CO2 incubators for another 48 hours. Chemical plates were thawed to room temperature and 200x concentrations of treatment groups were prepared. 8-point conentration-reponse curves were made with the highest exposure at 100 uM, followed by half-log dilutions, all in 0.5% DMSO. Each test plate contained variouse controls, induction positive controls (1mM phenobarbital), cytotoxicity positive controls ([…] aflatoxin B1), vehicle controls (0.5% DMSO), and total lysis controls (0.5% DMSO). Cell morphology images were taken using an Essen IncuCyte FLR automated microscope, with six 96-well plates imaged in about 24 minutes. Images were captured and exported and JPEG files. Spent culture media was transfered to black-well plates for the LDH assay, and remaining media was sorted at -80 C for later use. Cells were treated with RLT buffer and frozen until shipped for gene expression analysis. Total RNA was isolated from the cell suspension in 75 uL of Buffer RLT (Qiagen, Germantown, MD 20874) by Quintiles/Expression Analysis (Durham, NC) using a custom isolation procedure. Total RNA from each plate well was transferred to a preamplification plate. Fluidigm's 96.96 Dynamic ArrayTM (Fluidigm, Amsterdam, the Netherlands) technology was used for gene expression analyses by quantitative reverse transcription polymerase chain reaction (qRT-PCR, performed by Quintiles/Expression Analysis, Durham, NC)89. Standard TaqManTM Assays (Applied Biosystems/ThermoFisher Scientific, Foster City, CA) were used to assess the expression of 93 genes selected based on their selectivity and sensitivity to important hepatic receptors known to be modulated by environmental chemicals; importance in human hepatocyte functionality; and hepatotoxicity. […]
For `C[C@]12CCC(=O)C=C1CC[C@@H]1[C@@H]2CC[C@@]2(C)[C@H]1CC[C@]2(C)O`, the result was inactive.
Same read-out and setting: with `CC(C)(O)C(=O)Nc1ccc([N+](=O)[O-])c(C(F)(F)F)c1` the entry was “inactive”; with `Cc1cccc(C)c1N`, “inactive”; with `CCOP(=S)(OCC)SCSC(C)(C)C`, “inactive”.
On the same count and under the same terms, then `Clc1ccc(C(Cl)(Cl)Cl)cc1`, with “inactive”.
`Clc1ccc(C(c2ccccc2Cl)C(Cl)(Cl)Cl)cc1` (stereo not given): the AC50 is 13.2 µM (active).
Still for that read-out and setting: with `CCC(C)c1cc([N+](=O)[O-])cc([N+](=O)[O-])c1O` (stereo not given) the figure was 1.46 µM (active).
Still for that read-out and setting: with `O=C(O)C(F)(F)C(F)(F)C(F)(F)C(F)(F)C(F)(F)C(F)(F)C(F)(F)C(F)(F)C(F)(F)F` the figure was 94.8 µM (active).
For the molecule `Cc1cccc([N+](=O)[O-])c1`, the molecule was called inactive.
The same measure, in the same setting: with `CCC(=O)O[C@H]1CC[C@H]2[C@@H]3CCC4=CC(=O)CC[C@]4(C)[C@H]3CC[C@]12C` the entry was “inactive”.
For `Clc1ccc(Cl)cc1`, the molecule was called inactive.
As to `COc1ccc(O)c(C(C)(C)C)c1`, the molecule was called inactive.
`C1CC2OC2CC1C1CO1` (stereo not given): the outcome was inactive.
The same measure, in the same setting: with `CCNc1nc(NC(C)C)nc(SC)n1` the entry was “inactive”; with `O=C(NC(=O)c1c(F)cccc1F)Nc1cc(Cl)c(OC(F)(F)C(F)F)c(Cl)c1`, “inactive”.
For `CCCCCCCCCC[N+](C)(C)CCCCCCCCCC`, the AC50 is 94.2 µM (active).
On to `O=S(=O)(O)C(F)(F)C(F)(F)C(F)(F)C(F)(F)F`, for which the molecule was classed as inactive.
In the case of `Oc1c(Cl)c(Cl)c(Cl)c(Cl)c1Cl`, the AC50 was 2.03 µM (active).
Take `Cc1cc(-c2ccc(N)c(C)c2)ccc1N`: the molecule was called inactive.
On to `Cc1ccccc1CO[C@@H]1C[C@@]2(C(C)C)CC[C@]1(C)O2`, for which the concentration at half-maximal activity (AC50) is 75.1 µM (active).
Regarding `Cc1ccccc1O`, the outcome was inactive.
On the same count and under the same terms, then `CCOC(=O)C(O)(c1ccc(Cl)cc1)c1ccc(Cl)cc1`, with “inactive”; and `CC1=C2C[C@H]3[C@@H](CC=C4C[C@@H](O)CC[C@@]43C)[C@@H]2CC[C@]12O[C@@H]1C[C@H](C)CN[C@H]1[C@H]2C`, with “inactive”.
On to `CO/C=C(/C(=O)OC)c1ccccc1COc1cccc(C(F)(F)F)n1`, for which the half-maximal activity concentration (AC50) was 28 µM (active).
As for `CC#Cc1cc(C)nc(Nc2ccccc2)n1`, the call was inactive.
On the same count and under the same terms, then `O=C(N[C@H]1CN2CCC1CC2)c1cc2ccoc2cn1`, with “inactive”; and `CCC(C)(c1ccc(O)cc1)c1ccc(O)cc1`, with “inactive”.
As for `C[C@]12CCC(=O)C=C1CC[C@@H]1[C@@H]2CC[C@]2(C)C(=O)CC[C@@H]12`, the concentration at half-maximal activity (AC50) is 50 µM (active).
Same read-out and setting: with `NS(=O)(=O)C(F)(F)C(F)(F)C(F)(F)C(F)(F)C(F)(F)C(F)(F)C(F)(F)C(F)(F)F` the figure was 10.1 µM (active).
Turning to `Nn1cnnc1`, the result was inactive.
Regarding `ClC1=C(Cl)[C@]2(Cl)[C@@H]3[C@@H]4C[C@@H]([C@H]5O[C@@H]45)[C@@H]3[C@@]1(Cl)C2(Cl)Cl`, the AC50 is 4.03 µM (active).
Consider `CCCCCCCCCc1ccc(O)cc1`, for which the call was inactive.
Consider `CCOCCOC(C)=O`, for which the call was inactive.
The same measure, in the same setting: then `CCSC(=O)N(CC)C1CCCCC1`, with “inactive”.
With `C=CC(N)=O`, the result was inactive.
Still for that read-out and setting: with `CCCCCCOC(=O)c1ccccc1C(=O)OCCCCCC` the entry was “inactive”.
Still for that read-out and setting: with `Cc1ccccc1[N+](=O)[O-]` the entry was “inactive”.
Same read-out and setting: then `Oc1ccc(Cl)cc1Cl`, with “inactive”.
Take `CN(C)c1nc(=O)n(C2CCCCC2)c(=O)n1C`: the molecule was classed as inactive.
The same measure, in the same setting: then `CN(C)CCO`, with “inactive”.
